# In PubChem BioAssay AID588758 (Vanderbilt Specialized Chemistry Center, 2011):
# The source made the active and inactive calls.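 How the source made its calls: active means compound cutting binding or function at one or more panel targets by over half; inactive means the rest.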
# Assay: off-target binding across receptor and transporter panel, profiling panel, selectivity assay for M4 PAM project, biochemical, Ricerca panel, percent inhibition (AID 588758)
# Details: Ricerca radioligand binding panel, % inhibition, at 10 µM, stronger effect = higher value
structure (smiles),measurement,setting,value
Cc1nc2sc(C(=O)NCc3ccncc3)c(N)c2c(C)c1Cl,inhibition,GABA-A flunitrazepam site binding,64%
same,inhibition,,79% (active)
same,inhibition,measured here: 5-HT2B receptor binding,74%
same,inhibition,measured here: 5-HT3 receptor binding,35%
same,inhibition,measured here: Adenosine A3 binding,40%
same,inhibition,measured here: Adrenergic beta2 binding,36%
same,inhibition,measured here: GABA-B 1A binding,25%
same,inhibition,measured here: Muscarinic M1 binding,9%
same,inhibition,measured here: Muscarinic M2 binding,10%
same,inhibition,measured here: Muscarinic M3 binding,14%
same,inhibition,measured here: Norepinephrine transporter binding,35%
same,inhibition,measured here: Serotonin transporter binding,3%
same,inhibition,measured here: hERG channel binding,12%
